Data from PubChem BioAssay (NCI).
The panel holds about 83,000 compounds, 20% with a hit somewhere; the sample as a whole holds those more often.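 Testing used 96-well plates and a 48-hour single-concentration exposure. Example: -40 means 40% of the starting cells died.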 A number with no mark means an inactive call. Active and inactive are the calls of the source. The calls were made as follows: active = growth percent below 10; inactive = the rest.

System: HL-60(TB) leukemia
Assay: NCI-60 one-dose screen, 48 h (100 = growth as untreated, 0 = no growth, -100 = all killed)
Details: 10 µM unless noted

Compound	growth
Cc1cc(=O)oc2cc(Oc3nc(-c4ccc(Cl)cc4)cn4c(-c5ccc(Cl)cc5)cnc34)ccc12	86.8%
NC(=O)N1CCOCC1	93.5%
C=CCOc1ccc(N=NC(C#N)C#N)cc1	0.44% (active)
CC1=NC2=Nn3c(c4cnn(-c5ccccc5)c4n/c3=N\N)NN2C(c2ccccc2)=C1	106%
C/C(=N\NC(=O)Cn1c(-c2ccc(S(C)(=O)=O)cc2)nc2ccccc21)c1ccc(Cl)cc1	74.8%
Cc1ccc(C2=C/C(=C/c3ccc(Br)cc3)C(=O)N2CCc2ccc(S(N)(=O)=O)cc2)cc1	96.7%
O=C1/C(=C\c2ccccc2)CN(C(=O)c2ccccc2)C/C1=C\c1ccccc1	29.6%
Clc1ccc(Sc2nc(NC3CC3)nc(Sc3ccc(Cl)cc3)n2)cc1	60.9%
CC(=O)c1cc2c(N)c(C(=O)Nc3cccc4ccccc34)sc2nc1C	-10.7% (active)
COc1ccc(/C=c2\c(=O)n(-c3ccccc3)c3nn4c(n23)=NNC42CCCCC2)cc1	110%
CC(O)CCNC(c1ccccc1)C(O)c1ccccc1 (stereo not drawn)	102%
O=C(N/N=C/c1ccccc1O)c1ccccc1	11.4%
Cc1ccccc1-n1nnc(C(=O)Nc2nc(-c3ccccc3)c(-c3ccccc3)s2)c1C	89.1% [50 µM]
COc1cc2c(cc1OC)-c1ccc3cc4c(cc3c1N(CCCN1CCCCC1)C2)OCO4	37.1%
COc1cc(-c2nc(C(=O)NCC(=O)O)nn2-c2ccc(Cl)cc2)cc(OC)c1OC	101%
COc1cc(/C=C/c2nc(Nc3ccc(S(=O)(=O)Nc4cc(C)on4)cc3)c3ccccc3n2)ccc1O	27.4%
Oc1cccc2ccc(N/N=C/c3cc(CN4CCOCC4)c(O)c4ncccc34)nc12	0.899% (active)
COc1ccc(-c2ccc(-c3ccc(C(=N)N)nc3)s2)cc1	-47.3% (active)
O=C1C(=O)c2ccccc2C(O)=C1CCCc1ccc(C2CCCCC2)cc1	30.6%

Compound	growth
CCCCCCCCCCCCOC(=O)/C=C\C(=O)NC(N)=O	52.3%
Cc1cc(N(CCCNc2ccnc3cc(Cl)ccc23)Cc2ccccn2)nc(N2CCCC2)n1	65.8%
O=C(/C=C/c1sc(Cl)nc1Cl)c1ccc(F)cc1	61.2%
CCN1CCN(c2cc(C)nc(NCc3cc(Nc4ccnc5cc(Cl)ccc45)ccc3F)n2)CC1	95.7%
COc1ccc2nc3cc(Cl)ccc3c(Nc3cc(C(C)C)c(O)cc3C)c2c1	7.64% (active)
C#CCCCCCCC[C@@H]1OC(=O)[C@H]([C@@H](C)CC)NC(=O)[C@@H]([C@@H](C)CC)NC(=O)CC(=O)[C@@H]1C	107%
COC1=CC(c2ccc[nH]2)=N/C1=C\c1[nH]c(C)c(CC(=O)NCc2ccccc2)c1C	-0.337% (active)
CCc1ccc(-c2nnc(COc3ccc(-c4nc5ccccc5[nH]4)cc3OC)o2)cc1	78.4%
COc1ccc(C2=NN(/C=C3\SC(=O)NC3=Nc3ccc(F)cc3)C(c3ccc(F)cc3)C2)cc1 (stereo not drawn)	98.1%
COc1ccc2c(c1)O/C(=C\c1ccc([N+](=O)[O-])o1)C2=O	-17.7% (active)
CC(=O)C1N=NCC1c1ccccc1 (stereo not drawn)	96.8%
c1ccc([P+](c2ccccc2)(c2ccccc2)c2ccc3c4ccc([P+](c5ccccc5)(c5ccccc5)c5ccccc5)c5cccc(c6cccc2c63)c54)cc1	11.2%
COc1cc(C2CC(=O)Nc3c2cnn3Cc2ccco2)cc2c1OCCO2 (stereo not drawn)	25.6%
O=C(NNC(=O)c1ccc(NC(=O)c2ccccn2)cc1)Nc1ccc2ccccc2c1	105%
N#Cc1c(-c2ccccc2)cc(-c2ccccc2)n(CCCCCCC(=O)O)c1=O	105%
COC(=O)C1=C(C(=O)ON)[C@@H]2C=C[C@@]1([C@@H](Cc1ccccc1)Nc1ccccc1)O2	-3.29% (active)
O=C(OCc1ccc2c(Br)cc(Br)c(O)c2n1)N1CCN(C(=O)c2cc3ccccc3[nH]2)CC1	53.9%
Cc1onc(-c2ccccc2Cl)c1C(=O)Cl	104%
O=C1Nc2ccccc2C12C=C(c1ccccc1)Nc1c2c(-c2ccccc2)nn1-c1ccccc1 (stereo not drawn)	5.77% (active)
